Compound activity: PubChem, several laboratories
sEH activator: soluble epoxide hydrolase activators, primary screen, biochemical, human sEH | purified human sEH enzymatic activity, activator screen | activation, % at 2 µM | hit rate 0.04% among 91,000; in the data active means activation above about 37%
Target sequence (P34913 whole entry, looked up): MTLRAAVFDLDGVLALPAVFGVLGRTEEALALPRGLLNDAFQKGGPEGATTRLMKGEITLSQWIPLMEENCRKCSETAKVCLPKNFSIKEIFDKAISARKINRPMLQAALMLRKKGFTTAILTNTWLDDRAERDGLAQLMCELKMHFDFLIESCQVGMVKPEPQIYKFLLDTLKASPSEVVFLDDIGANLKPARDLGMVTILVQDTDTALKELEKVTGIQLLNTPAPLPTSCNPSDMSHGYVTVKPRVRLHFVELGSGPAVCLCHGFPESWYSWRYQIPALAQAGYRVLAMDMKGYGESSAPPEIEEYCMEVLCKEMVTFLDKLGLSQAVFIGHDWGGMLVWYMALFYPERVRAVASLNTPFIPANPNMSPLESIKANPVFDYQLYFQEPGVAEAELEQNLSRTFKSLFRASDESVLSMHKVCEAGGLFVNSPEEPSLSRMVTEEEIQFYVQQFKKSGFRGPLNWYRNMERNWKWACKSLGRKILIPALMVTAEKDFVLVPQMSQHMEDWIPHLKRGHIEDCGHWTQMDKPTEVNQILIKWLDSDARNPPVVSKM
CYP2C9 inh: blockers of cytochrome P450 2C9 activity – biochemical, luminescence, ADME assay, primary screen; CYP2C9 Supersomes, luciferin-H conversion; inhibition, % at 5 µM; hit rate 20% among 96,000; P11712;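 active means blocking of liver enzyme CYP2C9 beyond about 50% at 5 µM, limit read from the data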
CYP2C19 inh: blockers of cytochrome P450 2C19 activity – biochemical, luminescence, ADME assay, primary screen. CYP2C19 Supersomes, luciferin-H EGE luminescence, 30 min. P33261. inhibition, % at 5 µM. hit rate 21% among 96,000;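 active means CYP2C19 inhibition above a set limit at 5 µM in the primary screen, cut at about 50% in these data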;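 further: plate controls were negative control wells for no effect and 2.5 mM tranylcypromine positive control for full effect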
CYP2C9 activ: human CYP2C9 activators, primary screen, biochemical, luminescence; Cytochrome P450 2C9 (Homo sapiens), P11712; recombinant CYP2C9, luciferin-H conversion; active compounds read high; factor 1 = untreated enzyme, 0 = blocked; activation factor at 5 µM; hit rate 1.4% among 96,000;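 active means activation factor of 2 or more for CYP2C9 at a 5 µM dose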;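 further: 0 = sulfaphenazole-blocked wells and 1 = vehicle-only wells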
sEH inh: soluble epoxide hydrolase inhibitors, primary screen, biochemical, human sEH. Bifunctional epoxide hydrolase 2 (Homo sapiens), P34913. recombinant human sEH enzymatic activity assay. inhibition, % at 2 µM. hit rate 0.34% among 91,000; in the data active means inhibition above about 80%
CYP2C19 act: human CYP2C19 activators, primary screen, biochemical, luminescence; Cytochrome P450 2C19 (Homo sapiens), P33261; recombinant CYP2C19, luciferin-H EGE luminescence; active compounds read high; 0 = fully inhibited enzyme, 1 = untreated enzyme; activation factor at 5 µM; 96,000 tested, under 10 active; AID 1025, 2008;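 active means activation factor of at least 2 at 5 µM in the primary screen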;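 further: 0 = wells with 2.5 mM tranylcypromine and 1 = vehicle-only wells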
Starred values were filed as active, the others as inactive; nt = not tested or not shown. Sampled rows, rich in hits. Any-hit rate of the full collection: about 27%.

SMILES	sEH activator	CYP2C9 inh	CYP2C19 inh	CYP2C9 activ	sEH inh	CYP2C19 act
CCOC(=O)c1ccc(N2C(=O)c3n[nH]c(C)c3C2c2ccc(OC)c(OC)c2)cc1 (stereo not drawn)	25	78*	82*	0.2	-26	0.2
CC(=O)Nc1ccc(NC(=O)CN(c2ccccc2Cl)S(C)(=O)=O)cc1	-3	-2	14	1	6	0.9
COc1ccc(/C=C/C(=O)c2ccccc2)cc1COc1ccccc1F	2	74*	41	0.3	0	0.6
Nc1c(C(=O)NCc2ccc3c(c2)OCO3)c2nc3ccccc3nc2n1CCCN1CCOCC1	nt	44	69*	0.6	nt	0.3
COc1ccc(NS(=O)(=O)c2ccc(C)c(C(=O)O)c2)cc1	9	9	-4	0.9	-11	1
CCOC(=O)c1cnc(SC)nc1Oc1cccc(NS(=O)(=O)c2ccccc2)c1	15	82*	18	0.2	-15	0.8
COc1ccccc1Nc1nc(-c2sc(NC(=O)C(C)(C)C)nc2C)cs1	-11	40	12	0.6	12	0.9
COc1ccc(CNC(=O)CN2C(=O)C3CCCN3c3ncc(Cl)cc32)cc1 (stereo not drawn)	-5	52*	82*	0.5	8	0.2
COC(=O)Nc1sc2c(c1C(=O)NC1CC1)CCCCCC2	-7	21	32	0.8	7	0.7
CCOCCCNc1nc2c(c(=O)[nH]c(=O)n2C)n1CCCc1ccccc1	0	25	14	0.8	3	0.9
Cc1ccc(C(=O)OCC(=O)Nc2ncc(Cl)cc2Cl)cc1NC(=O)c1ccco1	-11	69*	92*	0.3	12	0.1
Cc1nc(CCNS(=O)(=O)c2cccs2)cs1	2	-12	34	1.1	2	0.7
Cc1cc2cc(C(c3nnnn3Cc3ccco3)N3CCc4ccccc4C3)c(=O)[nH]c2cc1C (stereo not drawn)	0	8	4	0.9	0	1
CCC(C)n1cnc2c(c1=O)c1nc3ccccc3nc1n2Cc1ccccc1OC (stereo not drawn)	3	69*	22	0.3	-5	0.8
COc1cc(OC)c(CN2CCCCCCC2)cc1Br	9	0	37	1	-9	0.6
COc1ccc(C2C3=C(Nc4ncnn42)c2ccccc2CCC3)cc1 (stereo not drawn)	nt	68*	92*	0.3	nt	0.1
c1cc2c3c(cccc3c1)NC1(CCCCCC1)N2	nt	62*	87*	0.4	nt	0.1
COc1ccccc1OCCCc1c(C)n[nH]c1C	-15	6	67*	0.9	16	0.3
COc1ccc(NC(=O)N(Cc2ccc(C)cc2)Cc2cccnc2)c(OC)c1	13	90*	97*	0.1	-15	0
COc1ccc2c(C)cc(SCC#N)nc2c1	3	-57	46	1.6	-4	0.5
O=C(Oc1ccc2ccccc2c1Cl)N1CCCC1	nt	31	75*	0.7	nt	0.2
O=C(CSc1nc(N2CCCCC2)nc(N2CCCCC2)n1)N1CCN(c2ccccc2)CC1	nt	83*	77*	0.2	nt	0.2
O=C(Nc1ccc(Cl)cc1F)C1CCN(S(=O)(=O)c2cccnc2)CC1	-8	17	6	0.8	10	0.9
CCOC(=O)C1=C(C)n2c(s/c(=C/c3cccc([N+](=O)[O-])c3)c2=O)=NC1c1ccc(O)c(OC)c1 (stereo not drawn)	-1	67*	55*	0.3	-2	0.4
O=C(Cn1ncc2c(=O)oc3ccccc3c21)N1CCCc2ccccc21	-7	67*	43	0.3	8	0.6
SMILES	sEH activator	CYP2C9 inh	CYP2C19 inh	CYP2C9 activ	sEH inh	CYP2C19 act
COC(=O)c1ccc(C(=O)OCc2nc3cc4ccccc4cc3[nH]2)cc1	1	nt	nt	nt	-1	nt
CC1CN(C(=O)COc2ncnc3ccccc23)CC(C)O1 (stereo not drawn)	29	-2	-4	1	-31	1
COc1ccc(C2CC(c3cc(Br)ccc3F)n3nnnc3N2)cc1 (stereo not drawn)	nt	64*	38	0.4	nt	0.6
COc1ccccc1N(CC(=O)NCC1CCCO1)C(=O)CCC(=O)Nc1nccs1 (stereo not drawn)	8	nt	nt	nt	-7	nt
CCCNC(=S)N1CCC(NC(=O)C2CCCCC2)CC1	0	-26	-18	1.3	1	1.2
COCCN(Cc1cc2ccccc2[nH]c1=O)C(=O)c1ccccc1OC	nt	-18	7	1.2	nt	0.9
N#Cc1c(NC(=O)CN2CCN(C(=O)c3ccco3)CC2)sc2c1CCCCC2	nt	22	26	0.8	nt	0.7
COc1ccc(-n2c(N)c(C(=O)NCC3CCCO3)sc2=S)cc1 (stereo not drawn)	-6	8	-10	0.9	8	1.1
O=C(CSc1nc2ccccc2c(=O)n1NC(=O)Cc1ccccc1)NCc1ccccc1Cl	-8	94*	90*	0.1	5	0.1
COc1cc(/C=C/C(=O)c2c(O)ccc3c(C)cc(=O)oc23)ccc1O	-6	-1	13	1	7	0.9
Cc1ccc(CSc2nc3ccccc3c(=O)n2Cc2ccco2)cc1	-2	nt	nt	nt	2	nt
COc1ccc(C2CC(=O)N3CN(Cc4ccco4)CSC3=C2C#N)cc1 (stereo not drawn)	-4	20	9	0.8	3	0.9
CCOc1c(Br)cc(C2NS(=O)(=O)N=C3CCCCCN32)cc1OC (stereo not drawn)	3	66*	68*	0.3	-4	0.3
Cc1ccc(CN2C(=O)C3CCCN3c3ccc(S(=O)(=O)N4CCOCC4)cc32)cc1 (stereo not drawn)	-4	43	10	0.6	3	0.9
CC(C)CCn1nc(C(=O)OC(C)C(=O)NC(N)=O)c2ccccc2c1=O (stereo not drawn)	2	67*	37	0.3	1	0.6
Cc1noc(C)c1C(=O)OCC(=O)c1cc(C)n(Cc2ccccc2Cl)c1C	nt	87*	90*	0.1	nt	0.1
COc1ccc(S(=O)(=O)Nc2cc(C(=O)NC3CCCCCC3)ccc2N2CCOCC2)cc1	nt	52*	49	0.5	nt	0.5
FC(F)(F)c1cccc(Cn2nnnc2-c2ccc(Cl)cc2)c1	-9	61*	92*	0.4	12	0.1
